# The full list was thinned out, with hits kept by preference.
# PGK inhibitor = inhibitors of T. brucei phosphoglycerate kinase; P07378; Potency, µM (top dose mostly 57.5 µM), without a hit: at the top dose activity change, negative = inhibition, usual class: inhibitors; PGK/GAPDH coupled, Kinase-Glo luminescence, 60 min; 0.043% of 380,000 active; also: potency is read from the fitted curve at half-maximal effect; nearly all actives have a fitted effect of over 60% in size
# Target sequence (P07378 whole entry, looked up): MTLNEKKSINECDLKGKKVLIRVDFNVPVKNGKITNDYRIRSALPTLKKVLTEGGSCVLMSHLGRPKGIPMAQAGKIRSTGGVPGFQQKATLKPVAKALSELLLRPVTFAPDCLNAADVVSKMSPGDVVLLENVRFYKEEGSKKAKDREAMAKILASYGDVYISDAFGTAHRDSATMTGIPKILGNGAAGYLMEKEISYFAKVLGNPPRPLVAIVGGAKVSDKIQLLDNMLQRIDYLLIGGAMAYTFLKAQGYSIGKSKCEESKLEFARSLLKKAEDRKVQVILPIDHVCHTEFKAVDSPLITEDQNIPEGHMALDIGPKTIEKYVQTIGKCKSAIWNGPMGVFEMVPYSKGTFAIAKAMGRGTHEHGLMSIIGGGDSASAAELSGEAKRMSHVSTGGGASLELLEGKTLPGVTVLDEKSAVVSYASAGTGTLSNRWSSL
#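 Recombinant glycosomal PGK reaction used 1,3-bisphosphoglycerate generated in-well by GAPDH (100nM final) in 100mM TEA pH 7.6, 5mM MgCl2, 0.01% Tween-20. After 60 minutes at room temperature, ATP was read by Kinase-Glo Plus luminescence end-point.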
# PI4K2A block = blocks human PI4K2A kinase activity | Q9BTU6 | AID 1346378 | purified PI4K2A, ADP-Glo luminescence, 1 h; hits give low values | 0.13% of 420,000 active | activity change, negative = inhibition, % at 76.9 µM; in the data active = activity change below about -50%; inconclusive = mostly about -30% to -49%;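 also: -100% = wells without enzyme as full effect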
#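 PI4K2A activity was measured by ADP-Glo luminescence: enzyme (4 ug/mL stock) and phosphatidylinositol (1.2 mM stock) in Tris pH 7.5/MgCl2/EGTA/Triton X-100 buffer were reacted with ATP (300 microM stock) for one hour at ambient temperature.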
# PI5P4Ka inh = blocks human PI5P4K alpha kinase activity; P48426; PI5P4Kalpha enzyme, ADP-Glo luminescence, 60 min; hits give low values; max response, %; 1.2% of 330,000 active; active = max response of -50% or lower; inconclusive = between -30% and -50%; inactive = -30% or higher; also: value at the top dose of about 77 µM
#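 ADP-Glo luminescence end-point after a 60 min room-temperature kinase reaction. PI5P4Kalpha and substrate in HEPES pH 7.4 buffer with EGTA, 0.1% CHAPS and 5% DMSO; ATP at 5 microM final.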
# Pin1 inh = human Pin1 inhibition; AID 504891; Q13526; 0.009% of 390,000 active; Potency, µM (highest dose often 115 µM), for the others: at the top dose activity, negative = inhibition, actives largely listed as inhibitors; Pin1 FP peptide displacement, HiFluor488, 10 min; active = well fitted inhibition curve with a large enough effect in the polarisation, with a control signal flat, not every such curve was filed as active; inconclusive = small, poorly fitted or top-dose-only effect, or effect the other way, or a change in a side signal; inactive = no such curve, though single readings can be large or run the other way; the % refers to the polarisation; also: potency is read from the fitted curve at half-maximal effect
# Target sequence (Q13526 whole entry, looked up): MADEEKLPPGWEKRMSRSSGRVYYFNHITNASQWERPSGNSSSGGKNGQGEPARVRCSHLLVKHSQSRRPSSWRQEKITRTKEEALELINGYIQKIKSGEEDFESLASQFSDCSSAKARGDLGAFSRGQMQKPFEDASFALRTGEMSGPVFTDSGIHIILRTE
# Tb PFK block = inhibitors of T. brucei phosphofructokinase; O15648; T. brucei PFK, ADP-Glo luminescence; Potency, µM (top dose mostly 57.5 µM), inactives show at the top dose activity, negative = inhibition, hits mostly inhibitors; 0.17% of 330,000 active; AID 485367;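 also: potency is read from the fitted curve at half-maximal effect; 0% = uninhibited 1x PFK enzyme wells and -100% = no-enzyme wells; nearly all actives have a fitted effect of over 60% in size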
#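 Activity is normalized to no-enzyme wells (full inhibition) and 1.25 nM enzyme wells (no inhibition). Reaction: 0.5 mM F6P, 0.1 mM ATP, 45 min RT, ADP-Glo luminescence; concentration-response curves fitted and classed by quality.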
# Active calls of the source: *; i = inactive; ? = inconclusive; . = no result shown. Unless noted, calls follow the shape of the dose curve; as a rule, active = well fitted curve in the direction sought with a large enough effect; inconclusive = small, poorly fitted or top-dose-only effect, or another doubt; inactive = no such curve, though single readings can be large; an effect the other way counts as inactive or inconclusive. Unless noted, % is scaled to controls: 0 for no effect and ±100 for the full control effect.
SMILES,PGK inhibitor,PI4K2A block,PI5P4Ka inh,Pin1 inh,Tb PFK block
N=C1/C(=C\c2ccc(OC(=O)c3ccccc3Cl)cc2)C(=O)N=C2SC(N3CCOCC3)=NN12,-11%,-2,-67*,?,8%
Cc1ccc(N2C(=O)NC(=O)/C(=C/c3ccoc3)C2=O)cc1,11µM*,-24,-83*,?,?
COc1ccc(OCCn2c(NC(=O)c3ccc(OC)cc3)nc3ccccc32)cc1,i,3,.,?,.
COc1ccc(C=C2C(=O)NC(=S)NC2=O)cc1,7%,-4,-64*,-15%,.
CCOc1ccc(CN(CCc2ccc3c(c2)OCO3)Cc2ccc(OC)c(Br)c2)cc1,i,1,.,?,.
C=CCN1C(=O)NC(=O)/C(=C/c2ccc(N(C)C)c(Br)c2)C1=O,i,-8,-59*,4%,1%
N#Cc1c(/N=C/C2C(=O)NC(=S)NC2=O)sc2c1CCCC2,2%,-15,-55*,?,-16%
C[C@]12CC[C@H]3[C@@H](CC=C4C[C@@H](O)CC[C@@]43C)[C@@H]1CC[C@@H]2O,.,-1,.,.,.
Cc1cccc(Oc2nc3c(C)cccn3c(=O)c2/C=C(\C#N)c2nc3ccccc3s2)c1,6%,-6,.,?,.
Cc1cc(O)c2c(c1)C(=O)[C@@]13C(=C2O)C(=O)[C@H]2C(O)[C@@H]1[C@H]1C(O)[C@@H]3C(=O)C3=C(O)c4c(O)cc(C)cc4C(=O)[C@@]312 (stereo partly drawn),.,-76*,.,.,.
CC(Cc1ccc(O)cc1)NCC(O)c1ccc(O)c(O)c1 (stereo not drawn),?,-8,-59*,.,.
O=c1[nH]c(O)c(N=Nc2ccc(S(=O)(=O)N3CCOCC3)cc2)c(=O)[nH]1,-12%,-4,-15,17%,-10%
CN1C(=S)CN=C(c2ccccc2)c2cc(Cl)ccc21,.,2,.,.,.
CCN[C@H](C)Cc1cccc(C(F)(F)F)c1,.,i,.,.,.
C=CC[C@@H](CC(=O)N(CCO)Cc1ccccc1)C(=O)NC[C@H](OC(=O)[C@@H](CC=C)CC(=O)OC(C)(C)C)c1ccccc1,9%,3,6,3%,5%
CCOC(=O)c1c(/N=C/C2C(=O)NC(=S)NC2=O)sc(C)c1C,.,.,.,.,20%
CN(C)c1ccc(C=C2C(=O)NC(=S)NC2=O)cc1[N+](=O)[O-],-10%,-8,-75*,-14%,-15%
O=C(OCC(=O)c1ccc([N+](=O)[O-])cc1)/C(=C/c1ccc(Cl)cc1)NC(=O)c1ccccc1,-7%,19,-3,1%,-4%
O=[N+]([O-])c1cc(F)c(N2CCCCC2)cc1Br,i,-1,18,0%,-1%
Cc1ccc(Cn2c(SCc3ccc(C(=O)NC4CCCC4)cc3)nc3ccncc32)cc1,3%,0,.,33%,.
COc1cc2ccc(=O)oc2c2ccoc12,6%,-4,-3,-10%,-6%
c1ccc(Cn2nnnc2C2CN=C(c3ccccc3)c3ccccc3N2)cc1 (stereo not drawn),.,2,.,.,.
N#CCCN,.,-2,.,.,.
CCOC(=O)CC[C@@H]1CC[C@]2(CCCN(Cc3ccccn3)C2)O1,.,-6,.,.,.
Cc1cccn2c(=O)c(/C=C(\C#N)c3nc4ccccc4s3)c(Oc3ccc(F)cc3)nc12,-1%,-1,.,?,.
SMILES,PGK inhibitor,PI4K2A block,PI5P4Ka inh,Pin1 inh,Tb PFK block
C=CCn1c(O)c(/C(C)=N/NC(=S)Nc2ccccc2)c(=O)[nH]c1=O,-5%,-6,-64*,-58%,-6%
C=CCc1cc(C=C2C(=O)NC(=O)NC2=O)cc(OC)c1OCc1ccc(C(=O)O)cc1,-6%,?,-62*,-11%,0%
C=CCNC(=S)/N=C/c1c(O)[nH]c(=O)[nH]c1=O,-3%,-21,-52*,?,-1%
O=C1NC(=O)N(c2ccccc2)C(=O)/C1=C\c1ccc([N+](=O)[O-])s1,-29%,-23,-74*,?,?
Cc1ccccc1C(=O)Nc1ccc(C(=O)OCc2cc(=O)n3nc(C4CC4)sc3n2)cc1,-8%,2,.,?,.
CCCc1ccc(OCC(=O)Nc2ccc(Cl)cc2C(=O)c2ccccc2)cc1,1%,-10,.,3%,.
O=c1[nH]c2ccccc2c(=O)n1-c1cccc(Cl)c1,0%,-2,4,3%,0%
CN1CCC(N(Cc2ccccc2)c2ccccc2)CC1,.,0,.,.,.
CC/C(=N\NC(=O)c1ccccc1O)c1c(O)n(C2CCCCC2)c(=O)[nH]c1=O,i,-3,-74*,-1%,0%
NCCc1nc2ccccc2s1,9%,6,0,-5%,0%
COc1ccc(-n2c(/C=C\c3ccccc3F)nc3ccccc3c2=O)c(OC)c1,-6%,1,.,-6%,.
Cn1cccc1/C=C1\SC(=S)N(CC(=O)O)C1=O,-1%,3,4,?,?
Cc1ccc(Nc2nnc(-c3ccc(C)c(S(=O)(=O)NCc4nc5ccccc5[nH]4)c3)c3ccccc23)cc1,2%,-4,.,61%,.
O=C1NC(=O)N(Cc2ccccc2)C(=O)/C1=C\c1ccco1,?,-22,-86*,?,-7%
COC(=O)C1=Nc2ccccc2/C1=C\c1c(O)n(-c2cc(OC)ccc2OC)c(=O)[nH]c1=O,7%,-3,-66*,38%,5%
N/C(=N\N=C/c1ccc(-c2ccc(O)c(C(=O)O)c2)o1)N[N+](=O)[O-],10µM*,-12,.,?,1%
CCc1ccc(N2C(=O)CC(=O)NC2=O)cc1,i,-15,-1,12%,2%
Cc1ccc(-n2c(/C=C\c3ccc(F)c(F)c3)nc3ccccc3c2=O)c(C)c1,i,-1,.,3%,.
COc1ccc(CN2C(=O)NC(=O)/C(=C/c3cc(OC)c(OC)c(OC)c3)C2=O)cc1,12%,-17,-51*,18%,2%
CCOP(=O)(Nc1ccc2c(c1)C(=NNC(N)=S)c1ccccc1-2)OCC,-3%,-2,-14,2%,.
O=C1C=C(N2CC2)c2ccccc2C1=O,-29%,?,-66*,.,.
CCCOc1ccc(C2SCC(=O)Nc3c2c(C)nn3-c2cccc(C)c2)cc1OC (stereo not drawn),.,-5,.,-1%,.
O=C(O)CCn1cc(C=C2C(=O)NC(=S)NC2=O)c(-c2cccc(Cl)c2)n1,-4%,-13,-86*,0%,-4%
O=C1NC(=S)NC(=O)C1=Cc1cccc2cc3ccccc3cc12,-10%,-9,-70*,?,-8%
Cn1ncnc2c(=O)n(C)c(=O)nc1-2,?,-52*,0,?,-1%
O=c1[nH]c(=S)[nH]c(O)c1N=Nc1ccc(S(=O)(=O)N2CCOCC2)cc1,?,-18,-55*,-3%,-25%
O=C1NC(=O)N(Cc2ccco2)C(=O)/C1=C/c1cccn1CCOc1ccccc1Cl,-19%,?,-52*,33%,?
C=CCc1cc(C=C2C(=O)N(C)C(=O)N(C)C2=O)cc(OCC)c1OCc1ccccc1,i,-22,-55*,44%,2%
O=C1NC(=S)NC(=O)C1=Cc1ccc(OCc2ccccc2)cc1,-4%,-3,-82*,7%,.
